Measurements published in PubChem BioAssay.

Assay: anti-His antibody binders, primary screen, artefact control for SMM control protein annotation, biochemical, small-molecule microarray, 635 nm fluorescence (AID 1128);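 also: score merges feature fluorescence with signal-to-noise for each printed compound spot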
Conditions: anti-His Alexa647 antibody binding, higher = more signal

Structure (SMILES)	composite z-score
CN1C=C(C(=O)OCCS(C)(=O)=O)C(C(=O)OCCS(C)(=O)=O)=CC(c2ccc(CO)cc2)=CC1c1cccs1 (stereo not given)	1.48
CS(=O)(=O)CCOC(=O)C1=CC(CCCO)=CC(C2CC2)N(Cc2cccc(OC(F)(F)F)c2)C=C1C(=O)OCCS(C)(=O)=O (stereo not given)	1.96
CC(C)[C@H]1NC(=O)[C@@]23C(=O)N[C@@H](Cc4ccccc4)C2[C@H](C)[C@@]2(C)O[C@H]2C3/C=C/C/C=C\CNC(=O)[C@H](Cc2ccccc2)NC1=O (stereo not given in full)	0.591
Cc1ccc(S[C@]2(C(=O)NCc3ccccc3)CC(=O)N(Cc3cc(C(F)(F)F)cc(C(F)(F)F)c3)[C@@H]2c2ccc(CO)cc2I)cc1	-1.1
CN(C)C(=O)[C@@]1(Cc2ccccc2N=[N+]=[N-])N=C(c2ccc(OCCCO)cc2)O[C@H]1c1ccccc1	1.78
COCC1=C2[C@@H](CCc3ccccc3)OB(O)C[C@@H]2[C@@H]2C(=O)N(C)C(=O)[C@@H]2C1	0.0751
O=C1C2C=CC(C(O)c3ccco3)N(Nc3ccccc3)C2C(=O)N1c1ccccc1 (stereo not given)	-0.317
NC(=O)[C@H]1[C@@H]2C(=O)O[C@@H](c3ccccc3)[C@@H](c3ccccc3)N2[C@@H](c2ccc(O)cc2)[C@]12C(=O)Nc1ccc(C#CC3=CCCCC3)cc12	2.5
C=C(/C(=C/C[C@@H](OC(=O)c1ccncc1)c1cccc(OCCO)c1)c1cnc2ccccc2c1)C(C)C	0.787
CC(C)[C@H]1NC(=O)[C@@]23C(=O)N[C@@H](Cc4ccccc4)C2[C@H](C)[C@@]2(C)O[C@H]2C3/C=C/CCC/C=C/CNC(=O)[C@H](Cc2ccccc2)NC1=O (stereo not given in full)	0.123
C=C(COC)/C(=C/C[C@@H](OC(C)=O)c1ccc(CO)o1)c1cc(C(=O)OC)ccc1OC	0.291
C=CCC(OC(C)=O)[C@@H]1[C@@H](N(Cc2cccc3ccccc23)C(=O)Cc2ccc(F)cc2)c2cc(OCCCO)ccc2N1C(=O)c1ccc(-c2ccccc2)cc1 (stereo not given in full)	-0.517
CC(=O)NCCCC[C@@H]1NC(=O)[C@H]2C[C@@H](C(=O)NCCCCCNC(=O)CS)[C@@H](c3cccc(OCCO)c3)N2C1=O	2.85
COCCOC(=O)N1C(=O)[C@@]2(c3cc(C#CCC(C(=O)OC)C(=O)OC)ccc31)[C@H](c1ccc(O)cc1)N1[C@H](c3ccccc3)[C@H](c3ccccc3)OC(=O)[C@H]1[C@@H]2C(=O)NC[C@H](O)c1ccccc1	0.135
Cc1ccccc1C(O)C1C=CC2C(=O)N(c3ccccc3)C(=O)C2N1Nc1ccc([N+](=O)[O-])cc1 (stereo not given)	1.48
Cc1cccc([C@H]2C[C@H]3C(Br)=C[C@@H]2C(=O)[C@]32CO2)c1	-0.255
CCOC(=O)C=Cc1ccccc1O	0.712
CCOC(=O)C1=CCC(c2ccccc2)N(S(=O)(=O)c2ccc([N+](=O)[O-])cc2)C1 (stereo not given)	0.927

Structure (SMILES)	composite z-score
C=C(CCCC)C(=O)CC[C@@H](OC(=O)c1cccnc1)c1ccc(OCCO)cc1	0.0583
CC(C)C[C@@H]1NC(=O)CNC(=O)[C@@]23C(=O)N[C@@H](Cc4ccccc4)C2[C@H](C)[C@@]2(C)O[C@H]2C3/C=C/C/C=C\CNC1=O (stereo not given in full)	0.678
[N-]=[N+]=Nc1ccccc1C[C@@]1(C(=O)O)N=C(c2ccc(OCCCO)cc2)O[C@@H]1c1ccccc1N=[N+]=[N-]	2.68
CCCCC(=O)N(CCN1CCOCC1)[C@@H]1CC(C(=O)NCCO)=C[C@H](Oc2c(I)cc(CO)cc2OC)[C@H]1O	0.438
COc1ccc(C#Cc2ccc3c(c2)[C@]2(C(=O)N3)[C@H](C(=O)N3CCCCCCC3)[C@H]3C(=O)O[C@H](c4ccccc4)[C@H](c4ccccc4)N3[C@@H]2c2ccc(O)cc2)cc1	1.21
CCOC(=O)C1=C[C@@H](c2ccccc2)N(S(=O)(=O)c2ccc(C)cc2)[C@H]1c1ccccc1	0.421
COCCOC(=O)N1C(=O)[C@@]2(c3cc(C#CCCO)ccc31)[C@H](C(N)=O)[C@H]1C(=O)O[C@H](c3ccccc3)[C@H](c3ccccc3)N1[C@@H]2c1ccc(OCCO)cc1	0.911
C=C(/C(=C/C[C@@H](OC(C)=O)c1ccc(CO)o1)c1cc(C(=O)OC)ccc1OC)C(C)C	1.54
CCCCCCCCCCC(O)C1C=CC2C(=O)N(C)C(=O)C2N1Nc1cc(OC)c(OC)c(OC)c1 (stereo not given)	0.255
C=CCC(OC(C)=O)[C@@H]1[C@@H](N(Cc2ccc(-c3ccccc3)cc2)C(=O)Cc2ccc(F)cc2)c2cc(OCCCO)ccc2N1C(=O)Cc1ccc2ccccc2c1 (stereo not given in full)	-0.631
COCCOC(=O)N1C(=O)[C@@]2(c3cc(C#CCNC(N)=O)ccc31)[C@H](c1ccc(OCCO)cc1)N1[C@H](c3ccccc3)[C@H](c3ccccc3)OC(=O)[C@H]1[C@@H]2C(=O)NC[C@H](O)c1ccccc1	0.626
C=C[C@@H](C)[C@H](O)c1ccc(OCCO)cc1	0.0123
CC(=O)N1CC(C(O)C2C=CC3C(=O)NC(=O)C3N2Nc2ccc(Cl)cc2Cl)c2ccccc21 (stereo not given)	0.285
Nc1cc(Br)ccc1C(=O)O	1.28
C=C(CCCC)/C(=C/C[C@H](OC(C)=O)c1ccc(OCCO)cc1)c1cc(C(=O)OC)ccc1OC	0.124
C=C(COC)/C(=C/C[C@H](OC(C)=O)c1cccc(OCCO)c1)c1cnc2ccccc2c1	0.18
C=CCNC(=O)[C@H]1[C@@H]2C(=O)O[C@@H](c3ccccc3)[C@@H](c3ccccc3)N2[C@@H](c2ccc(OCCO)cc2)[C@]12C(=O)N(C(=O)OCCOC)c1ccc(C#Cc3ccc(OC)cc3)cc12	1.25
